Active and inactive are the calls of the source. How the source made its calls: active means hit-call score of the fitted dose curve at least 0.9, where 1 is the maximum; inactive means score below 0.9.
Key:
Conditions in all cases: mRNA level, 48 h; actives raise or lower the signal
[1] = read-out: Potassium channel subfamily K member 1 (KCNK1), KCNK1 (gene 3775); assay: LTEA_HepaRG_KCNK1: Life Technologies and Expression Analysis (LTEA) Assay for Potassium channel subfamily K member 1 (KCNK1) using HepaRG (AID 2283511)
Summary of the method: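 Gain or loss of KCNK1 mRNA is the read-out, quantified by qRT-PCR against three housekeeping genes after 48 h chemical treatment of human HepaRG liver cells. Concentrations ran from 100 uM downward in half-log steps, vehicle 0.5% DMSO.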

[2] = read-out: Keratin 19 (KRT19), KRT19 (gene 3880); assay: LTEA_HepaRG_KRT19: Life Technologies and Expression Analysis (LTEA) Assay for Keratin 19 (KRT19) using HepaRG (AID 2283512)
Summary of the method: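 Readout is qRT-PCR of KRT19 mRNA, normalized to ACTB, GAPDH and POLR2A, from HepaRG cells treated 48 h with eight-point half-log dilutions topping at 100 uM. Activity in either direction is scored relative to 0.5% DMSO vehicle.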

[3] = read-out: Lipase C (LIPC), LIPC (gene 3990); assay: LTEA_HepaRG_LIPC: Life Technologies and Expression Analysis (LTEA) Assay for Lipase C (LIPC) using HepaRG (AID 2283514)
Summary of the method: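 Read-out is LIPC transcript level by TaqMan qRT-PCR, normalized to three housekeeping genes, after 48 h chemical treatment of human HepaRG liver cells. Curves span eight concentrations topping at 100 uM; activity in either direction scored relative to 0.5% DMSO.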

[4] = read-out: Lipoprotein lipase (LPL), LPL (gene 4023); assay: LTEA_HepaRG_LPL: Life Technologies and Expression Analysis (LTEA) Assay for Lipoprotein lipase (LPL) using HepaRG (AID 2283515)
Summary of the method: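 Read-out is LPL transcript level by qRT-PCR, normalized to three housekeeping genes and fitted bidirectionally against the DMSO control. Human HepaRG cells received chemicals for 48 h at up to 100 uM.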

[5] = read-out: MicroRNA 122 (MIR122), gene 406906; assay: LTEA_HepaRG_MIR122: Life Technologies and Expression Analysis (LTEA) Assay for MicroRNA 122 (MIR122) using HepaRG (AID 2283516); further: the transcript read is the microRNA miR-122
Summary of the method: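 HepaRG plated 48 h, switched to serum-free induction medium, then treated in duplicate for 48 h (100 uM top, half-log steps, 0.5% DMSO vehicle). RNA isolated, qRT-PCR performed, concentration-response fitted both directions relative to DMSO.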

[6] = read-out: matrix metalloproteinase-10 (MMP10), MMP10 (gene 4319); assay: LTEA_HepaRG_MMP10: Life Technologies and Expression Analysis (LTEA) Assay for matrix metalloproteinase-10 (MMP10) using HepaRG (AID 2283517)
Summary of the method: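 Gain or loss of MMP10 mRNA is fitted relative to the 0.5% DMSO vehicle. The human hepatic line HepaRG receives a 48-hour serum-free exposure, in duplicate, with a maximum concentration of 100 uM.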

MYC, MYC (gene 4609) = assay: LTEA_HepaRG_MYC: Life Technologies and Expression Analysis (LTEA) Assay for MYC using HepaRG (AID 2283518)
Summary of the method: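 Expression changes were scored by TaqMan qRT-PCR with ACTB, GAPDH and POLR2A normalization. Cultures in serum-free induction medium received duplicate 8-point concentration series, highest 100 uM, for 48 h; DMSO (0.5%) served as baseline.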

[7] = read-out: matrix metalloproteinase-3 (MMP3), MMP3 (gene 4314); assay: LTEA_HepaRG_MMP3: Life Technologies and Expression Analysis (LTEA) Assay for matrix metalloproteinase-3 (MMP3) using HepaRG (AID 2283519)
Summary of the method: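 HepaRG, human; 48 h dosing, 8 conc. (max 100 uM, half-log), duplicate, 0.5% DMSO. Readout: MMP3 transcript by Fluidigm TaqMan qRT-PCR, ACTB/GAPDH/POLR2A-normalised. Gain or loss fitted vs DMSO.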

[8] = read-out: Paternally Expressed 10 (PEG10), PEG10 (gene 23089); assay: LTEA_HepaRG_PEG10: Life Technologies and Expression Analysis (LTEA) Assay for Paternally Expressed 10 (PEG10) using HepaRG (AID 2283520)
Summary of the method: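 HepaRG, 48 h post-plating → serum-free induction medium → 48 h chemical exposure (duplicate, 8-pt, max 100 uM, half-log, 0.5% DMSO) → lysis in RLT → TaqMan qRT-PCR for PEG10, ACTB/GAPDH/POLR2A normalisation.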

[9] = read-out: Nuclear factor NF-kappa-B p105 subunit (Homo sapiens) (UniProt P19838); assay: LTEA_HepaRG_NFKB1: Life Technologies and Expression Analysis (LTEA) Assay for Nuclear Factor Kappa B Subunit 1 (NFKB1) using HepaRG (AID 2283521)
Summary of the method: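 NFKB1 transcript was measured by TaqMan qRT-PCR on Fluidigm arrays, normalised to three housekeeping genes and fitted in both directions against 0.5% DMSO. HepaRG cells were dosed in duplicate for 48 h in serum-free induction medium, eight half-log steps from 100 uM.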

[10] = read-out: Protein phosphatase 2A (PPP2R4), PTPA (gene 5524); assay: LTEA_HepaRG_PPP2R4: Life Technologies and Expression Analysis (LTEA) Assay for Protein phosphatase 2A (PPP2R4) using HepaRG (AID 2283522)
Summary of the method: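 Readout is PPP2R4 transcript level by microfluidic qRT-PCR after 48 h chemical treatment of human HepaRG liver cells. Concentrations spanned 100 uM downward in half-log steps; gain or loss of signal was fitted relative to DMSO.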

[11] = read-out: Phosphatase and tensin (PTEN), PTEN (gene 5728); assay: LTEA_HepaRG_PTEN: Life Technologies and Expression Analysis (LTEA) Assay for Phosphatase and tensin (PTEN) using HepaRG (AID 2283523)
Summary of the method: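 Read-out is PTEN transcript level by multiplexed TaqMan qRT-PCR after 48 h chemical treatment of human HepaRG cultures in serum-free induction medium. Concentrations spanned 100 uM downward in half-log steps, 0.5% DMSO throughout; activity fitted in both directions against vehicle.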

[12] = read-out: solute carrier (SLC22A1), SLC22A1 (gene 6580); assay: LTEA_HepaRG_SLC22A1: Life Technologies and Expression Analysis (LTEA) Assay for solute carrier (SLC22A1) using HepaRG (AID 2283524);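 on AC50: differentiated human HepaRG liver cells in serum-free induction medium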
Summary of the method: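 HepaRG (human liver line), 48 h dosing in serum-free induction medium; 8 conc., half-log down from 100 uM, 0.5% DMSO vehicle, duplicates. Endpoint: SLC22A1 mRNA, qRT-PCR, housekeeping-normalized; gain/loss fit vs DMSO.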

[13] = read-out: Pyruvate Dehydrogenase Kinase 4 (PDK4), PDK4 (gene 5166); assay: LTEA_HepaRG_PDK4: Life Technologies and Expression Analysis (LTEA) Assay for Pyruvate Dehydrogenase Kinase 4 (PDK4) using HepaRG (AID 2283525)
Summary of the method: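 In this multiplexed human HepaRG expression assay, cells are treated 48 h with test chemicals across an eight-point range starting at 100 uM. PDK4 mRNA changes, normalized to ACTB/GAPDH/POLR2A, are fitted in both directions relative to vehicle.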

[14] = read-out: Nuclear factor erythroid 2-related factor 2 (Homo sapiens) (UniProt Q16236); assay: LTEA_HepaRG_NFE2L2: Life Technologies and Expression Analysis (LTEA) Assay for Nuclear factor erythroid 2-related factor 2 (NFE2L2) Transcription Factor using HepaRG (AID 2283527)
Summary of the method: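 Transcript level of NFE2L2 is the read-out, measured by microfluidic TaqMan qRT-PCR and normalized to three housekeeping genes. Human HepaRG cultures received test chemical for 48 h at up to 100 uM in half-log steps. Gain or loss of signal is fitted relative to 0.5% DMSO.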

[15] = read-out: succinate dehydrogenase complex iron sulfur subunit B (SDHB), SDHB (gene 6390); assay: LTEA_HepaRG_SDHB: Life Technologies and Expression Analysis (LTEA) Assay for succinate dehydrogenase complex iron sulfur subunit B (SDHB) using HepaRG (AID 2283528)
Summary of the method: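 SDHB transcript level read by TaqMan qRT-PCR, housekeeping-normalised (ACTB, GAPDH, POLR2A), after 48 h chemical treatment of plated HepaRG cells; eight concentrations top 100 uM, half-log steps, 0.5% DMSO, duplicates; fitted both directions against DMSO.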

[16] = read-out: Signal transducer and activator of transcription 3 (Homo sapiens) (UniProt P40763); assay: LTEA_HepaRG_STAT3: Life Technologies and Expression Analysis (LTEA) Assay for Signal transducer and activator of transcription (STAT3) using HepaRG (AID 2283529)
Summary of the method: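 Read-out is STAT3 mRNA level by qRT-PCR, normalized to three housekeeping genes, in human HepaRG liver cells treated for 48 h. Concentrations ran from 100 uM downward in half-log steps; curves were fitted for gain or loss relative to 0.5% DMSO.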

[17] = read-out: solute carrier (SLCO1B1), SLCO1B1 (gene 10599); assay: LTEA_HepaRG_SLCO1B1: Life Technologies and Expression Analysis (LTEA) Assay for solute carrier (SLCO1B1) using HepaRG (AID 2283530)
Summary of the method: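 Human HepaRG cultures treated for 48 h with an eight-concentration half-log series topping at 100 uM; SLCO1B1 measured by qRT-PCR and fitted bidirectionally relative to DMSO.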

[18] = read-out: NAD(P)H dehydrogenase [quinone] 1 (NQO1), NQO1 (gene 1728); assay: LTEA_HepaRG_NQO1: Life Technologies and Expression Analysis (LTEA) Assay for NAD(P)H dehydrogenase [quinone] 1 (NQO1) using HepaRG (AID 2283526)
Summary of the method: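 HepaRG, 48 h post-plating → serum-free induction medium → test chemical 48 h (duplicate, 100 uM top, half-log x8, 0.5% DMSO) → RNA isolation → qRT-PCR, ACTB/GAPDH/POLR2A normalization; bidirectional curve fit vs DMSO baseline.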

[19] = read-out: JUN Transcription Factor, JUN (gene 3725); assay: LTEA_HepaRG_JUN: Life Technologies and Expression Analysis (LTEA) Assay for JUN Transcription Factor using HepaRG (AID 2283513)
Summary of the method: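 Cells plated 48 h, medium switched to serum-free induction medium, then dosed 48 h (100 uM top, half-log dilutions, 0.5% DMSO). RNA isolated; JUN measured by qRT-PCR against three housekeeping genes; gain or loss fitted relative to DMSO.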

Measured: AC50

Sequence of Nuclear factor erythroid 2-related factor 2 (Homo sapiens) (Q16236 whole entry, looked up): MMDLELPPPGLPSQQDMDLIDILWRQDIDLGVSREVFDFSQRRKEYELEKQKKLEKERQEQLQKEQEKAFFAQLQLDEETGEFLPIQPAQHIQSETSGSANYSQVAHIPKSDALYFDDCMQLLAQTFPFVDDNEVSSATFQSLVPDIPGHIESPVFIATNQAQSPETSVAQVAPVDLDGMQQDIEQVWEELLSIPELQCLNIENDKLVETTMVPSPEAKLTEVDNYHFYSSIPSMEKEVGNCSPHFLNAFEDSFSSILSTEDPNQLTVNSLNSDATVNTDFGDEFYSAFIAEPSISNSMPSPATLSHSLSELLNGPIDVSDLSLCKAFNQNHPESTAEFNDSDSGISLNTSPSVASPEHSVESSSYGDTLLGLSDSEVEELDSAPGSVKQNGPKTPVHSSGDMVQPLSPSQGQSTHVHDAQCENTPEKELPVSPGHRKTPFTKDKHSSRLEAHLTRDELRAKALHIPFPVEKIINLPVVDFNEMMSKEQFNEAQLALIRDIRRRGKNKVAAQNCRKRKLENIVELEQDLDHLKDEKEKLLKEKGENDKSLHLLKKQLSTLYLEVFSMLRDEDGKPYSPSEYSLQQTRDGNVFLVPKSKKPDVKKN
Sequence of Signal transducer and activator of transcription 3 (Homo sapiens) (P40763 whole entry, looked up): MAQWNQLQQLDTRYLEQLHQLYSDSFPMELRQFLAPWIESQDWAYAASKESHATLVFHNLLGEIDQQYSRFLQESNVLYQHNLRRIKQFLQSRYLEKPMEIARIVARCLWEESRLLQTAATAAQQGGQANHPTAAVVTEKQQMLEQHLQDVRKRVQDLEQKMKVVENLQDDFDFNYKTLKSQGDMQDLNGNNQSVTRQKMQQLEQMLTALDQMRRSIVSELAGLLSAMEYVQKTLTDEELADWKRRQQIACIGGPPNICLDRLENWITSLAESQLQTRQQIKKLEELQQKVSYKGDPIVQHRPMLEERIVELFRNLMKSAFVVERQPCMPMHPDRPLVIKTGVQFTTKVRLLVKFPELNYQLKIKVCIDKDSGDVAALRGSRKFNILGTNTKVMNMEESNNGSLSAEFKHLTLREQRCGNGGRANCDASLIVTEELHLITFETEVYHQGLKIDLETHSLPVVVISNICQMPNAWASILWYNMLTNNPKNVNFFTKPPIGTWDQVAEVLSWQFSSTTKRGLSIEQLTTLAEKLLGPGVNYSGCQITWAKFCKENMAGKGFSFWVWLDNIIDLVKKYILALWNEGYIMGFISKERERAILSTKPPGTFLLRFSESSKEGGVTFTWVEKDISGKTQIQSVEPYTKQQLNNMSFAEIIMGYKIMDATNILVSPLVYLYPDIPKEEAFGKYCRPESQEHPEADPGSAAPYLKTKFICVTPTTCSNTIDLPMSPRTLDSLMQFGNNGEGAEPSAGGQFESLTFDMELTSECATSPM
Sequence of Nuclear factor NF-kappa-B p105 subunit (Homo sapiens) (P19838 whole entry, looked up): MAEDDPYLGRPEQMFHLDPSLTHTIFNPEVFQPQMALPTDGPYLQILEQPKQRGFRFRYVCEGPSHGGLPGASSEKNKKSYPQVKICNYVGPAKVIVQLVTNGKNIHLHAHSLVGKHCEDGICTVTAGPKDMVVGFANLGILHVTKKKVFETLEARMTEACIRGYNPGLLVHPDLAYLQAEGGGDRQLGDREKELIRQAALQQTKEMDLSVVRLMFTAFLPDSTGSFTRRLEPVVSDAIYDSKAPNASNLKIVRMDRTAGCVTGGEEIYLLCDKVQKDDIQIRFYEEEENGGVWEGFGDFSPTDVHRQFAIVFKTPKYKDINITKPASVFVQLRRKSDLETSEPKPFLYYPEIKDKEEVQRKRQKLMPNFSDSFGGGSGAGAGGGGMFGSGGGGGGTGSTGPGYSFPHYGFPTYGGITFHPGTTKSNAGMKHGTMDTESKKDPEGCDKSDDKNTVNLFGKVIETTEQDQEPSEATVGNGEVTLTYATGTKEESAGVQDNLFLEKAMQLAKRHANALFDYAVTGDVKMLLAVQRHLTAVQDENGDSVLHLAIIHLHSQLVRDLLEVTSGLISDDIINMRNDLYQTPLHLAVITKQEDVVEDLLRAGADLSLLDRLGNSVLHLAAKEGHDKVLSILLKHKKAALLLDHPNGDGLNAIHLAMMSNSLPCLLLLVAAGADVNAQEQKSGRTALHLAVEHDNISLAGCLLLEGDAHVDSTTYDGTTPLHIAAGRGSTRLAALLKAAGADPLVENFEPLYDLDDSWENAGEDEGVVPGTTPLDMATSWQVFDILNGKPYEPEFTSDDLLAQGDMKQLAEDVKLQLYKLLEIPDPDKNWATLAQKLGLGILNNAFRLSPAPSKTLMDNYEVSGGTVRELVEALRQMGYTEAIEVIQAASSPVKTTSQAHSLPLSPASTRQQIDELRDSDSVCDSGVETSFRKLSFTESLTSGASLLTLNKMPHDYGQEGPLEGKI

COC(=O)c1c(C(F)F)nc(C(F)(F)F)c(C2=NCCS2)c1CC(C)C
not listed: [18] | [19]
inactive: all other assays above

Cc1cnc(C2=NC(C)(C(C)C)C(=O)N2)c(C(=O)O)c1 (centres undefined)
not listed: [9] | [19]
inactive: all other assays above

CC(C)N1C(=O)c2ccccc2NS1(=O)=O
not listed: [18] | [19]
inactive: all other assays above

N#Cc1c[nH]cc1-c1cccc2c1OC(F)(F)O2
active: [2] 23.9 µM | [3] 46.7 µM | [4] 7.8 µM | MYC, MYC (gene 4609) 80.3 µM | [8] 74.2 µM | [12] 40.7 µM | [13] 83.9 µM | [14] 84.7 µM | [17] 50 µM
inactive: [1] | [5] | [6] | [7] | [9] | [10] | [11] | [15] | [16]

CCSC(=O)N1CCCCCC1
active: [9] 12.6 µM
not listed: [18] | [19]
inactive: all other assays above

O=P(O)(O)CCCl
not listed: [19]
inactive: all other assays above

OC(c1ccc(Cl)cc1)(c1ccc(Cl)cc1)C(Cl)(Cl)Cl
inactive: [4] | [8] | [9] | [10] | [15] | [16]
active: [1] 50 µM | [2] 50 µM | [3] 77.7 µM | [5] 64.9 µM | [6] 67.2 µM | MYC, MYC (gene 4609) 73.7 µM | [7] 50 µM | [11] 78.4 µM | [12] 81.9 µM | [13] 80.5 µM | [18] 93 µM | [14] 71 µM | [17] 81.6 µM

COCC(C)N(C(=O)CCl)c1c(C)csc1C (centres undefined)
active: [12] 73.3 µM
not listed: [2] | [18] | [19]
inactive: all other assays above

CC(C)C1(C)N=C(c2ncccc2C(=O)O)NC1=O (centres undefined)
not listed: [2] | [9] | [18]
inactive: all other assays above

COc1cc(Cl)c(OC)cc1Cl
not listed: [14] | [18] | [19]
inactive: all other assays above

Cn1c(-c2ccccc2)cc(-c2ccccc2)[n+]1C
active: [2] 24 µM | [3] 28 µM | [4] 11.4 µM | [5] 28.7 µM | MYC, MYC (gene 4609) 3.12 µM | [7] 88.9 µM | [8] 10.7 µM | [11] 88.3 µM | [12] 34.5 µM | [16] 22.5 µM | [17] 18.6 µM
inactive: [1] | [10] | [13] | [14] | [15]

CSC(=O)c1c(C(F)F)nc(C(F)(F)F)c(C(=O)SC)c1CC(C)C
active: [3] 91.9 µM | [5] 49.8 µM | [12] 90 µM | [13] 33.8 µM | [16] 49.8 µM
not listed: [9] | [19]
inactive: all other assays above

CC(C)Oc1cccc(NC(=O)c2ccccc2C(F)(F)F)c1
active: [2] 34.1 µM | [8] 78.5 µM | [13] 50 µM
not listed: [18] | [19]
inactive: all other assays above

CCOP(=O)(OCC)Oc1nc(Cl)c(Cl)cc1Cl
inactive: [1] | [2] | [6] | [9] | [11] | [13] | [15] | [16]
active: [3] 78.7 µM | [4] 61.5 µM | [5] 87.7 µM | MYC, MYC (gene 4609) 49.8 µM | [7] 62.7 µM | [8] 59.6 µM | [10] 76.6 µM | [12] 92.2 µM | [14] 49.8 µM | [17] 93.5 µM

Source: PubChem BioAssay (EPA / NIEHS)
